Assay results published in PubChem BioAssay (NCATS).
Values joined by “and” are separate entries in the source; they are usually repeats but may differ in a detail not shown here. Equal entries are not always repeated. Inconclusive results are not listed. Active and inactive are the calls of the source. Calls come from the whole dose curve; as a rule, active = well fitted curve in the direction sought with a large enough effect; inconclusive = small, poorly fitted or top-dose-only effect, or another doubt; inactive = no such curve, though single readings can be large; an effect the other way counts as inactive or inconclusive.

Assays:
[1] = target: T1, Hexokinase-4 (Homo sapiens) + Glucokinase regulatory protein (Homo sapiens) (UniProt P35557+Q14397); test: qHTS assay for inhibitors of recombinant human GCK-GKRP interaction: Diaphorase-coupled assay (AID 743205)
How it was run: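 A kinetic fluorescence read (Ex 525/Em 590 nm, every minute for 30 minutes) tracked resorufin from a G6PDH-diaphorase coupled GCK reaction. It contained 10 nM GST-GCK, 10 nM FLAG-GKRP, 5 mM glucose, 0.4 mM ATP in Hepes pH 7.6. Normalized to with/without-enzyme DMSO controls.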

[2] = target: T1, Hexokinase-4 (Homo sapiens) + Glucokinase regulatory protein (Homo sapiens); test: qHTS assay for inhibitors of recombinant human GCK-GKRP interaction: ADP-Glo assay (AID 743206);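 note: plate controls were DMSO plus enzyme for no effect and no enzyme for full effect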
How it was run: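 GST-GCK and FLAG-GKRP (15 nM each in the dispensed mix, with 2 uM S6P) react with 0.4 mM ATP and 5 mM glucose (final) in Hepes pH 7.6 for 60 min at room temperature. ADP is measured by ADP-Glo luminescence.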

[3] = qHTS Assay for Identifying Gametocytocidal Compounds (AID 743244); note: potency is the fitted concentration of half-maximal effect;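 for max response: % is set by controls: 0 for no effect and ±100 for the full control effect; actives lower the fluorescent signal which means gametocytes are killed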; settings: P. falciparum 3D7 stage III-V gametocytes, alamarBlue, 72 h; max response: active compounds read low
How it was run: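 Stage III-V P. falciparum 3D7 gametocytes, 20,000 per well, were exposed to compounds for 72 h at 37C, 5% CO2. AlamarBlue was then added for 24 h and viability was read as fluorescence at Ex 525/Em 598 nm.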

[4] = qHTS assay for measurement of the activity of small molecule inhibitors on Zika virus induced Caspase-3 activity in human astrocytoma cells (AID 1224859);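 note: plate controls were ZIKV-infected untreated cells for no effect and uninfected cells for full effect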
How it was run: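 SNB-19 astrocytoma cells, 250/well, pretreated 1 h with compounds, then Zika virus at 2 FFU/cell for 6 h at 37 C; Caspase-Glo 3/7 luminescence after 30 min; percent inhibition normalised to uninfected and infected controls.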

[5] = target: T1, Hexokinase-4 (Homo sapiens) + Glucokinase regulatory protein (Homo sapiens); test: qHTS assay for inhibitors of recombinant human GCK-GKRP interaction: HTRF assay (AID 743207);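 note: 0% = DMSO with GCK present and -100% = DMSO wells lacking GCK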
How it was run: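 After 60 min equilibration at room temperature with anti-FLAG XL665 and anti-GST antibodies, FRET ratio (665/615 nm, excitation 320 nm) was read. Proteins: GST-GCK and FLAG-GKRP, each 5 nM, plus 2 uM S6P, pH 7.1 buffer; GCK-free wells define minimum signal.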

[6] = qHTS assay for cell viability of HEK293 cells (AID 743288); settings: ATP luminescence (CellTiter-Glo), 18 h; max response: active compounds read low; note: % is set by controls: 0 for no effect and ±100 for the full control effect; nearly all actives have a fitted effect of over 50% in size
How it was run: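 Total intracellular ATP, measured with a luciferase-coupled reagent, indicates the number of viable HEK293 cells. Exposure to test chemicals lasts 18 h at 37 C in 1,536-well format at 2,000 cells/well.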

[7] = qHTS assay for cell viability of the p53RE-bla HCT-116 cell line (AID 743292); note: % is set by controls: 0 for no effect and ±100 for the full control effect; nearly all actives have a fitted effect of over 55% in size
How it was run: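 Quantitative high-throughput format: compounds in DMSO were pinned onto p53RE-bla HCT-116 cells (4,000/well) and incubated 16 h at 37 C. Total intracellular ATP, read by CellTiter-Glo luminescence, reflects viable cell number.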

T1 sequence (P35557 whole entry, looked up): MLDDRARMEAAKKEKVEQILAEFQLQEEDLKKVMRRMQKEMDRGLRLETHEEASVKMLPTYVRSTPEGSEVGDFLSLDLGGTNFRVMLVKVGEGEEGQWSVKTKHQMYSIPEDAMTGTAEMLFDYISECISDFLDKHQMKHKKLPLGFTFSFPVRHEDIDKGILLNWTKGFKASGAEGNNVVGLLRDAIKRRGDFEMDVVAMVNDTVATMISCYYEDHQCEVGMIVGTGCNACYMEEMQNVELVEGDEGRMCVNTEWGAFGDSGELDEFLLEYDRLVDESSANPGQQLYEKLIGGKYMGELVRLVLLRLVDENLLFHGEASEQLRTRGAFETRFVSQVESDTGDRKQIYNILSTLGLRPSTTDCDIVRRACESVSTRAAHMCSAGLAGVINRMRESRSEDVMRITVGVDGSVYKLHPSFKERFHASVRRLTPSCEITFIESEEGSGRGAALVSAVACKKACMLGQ
T1 sequence (Q14397 whole entry, looked up): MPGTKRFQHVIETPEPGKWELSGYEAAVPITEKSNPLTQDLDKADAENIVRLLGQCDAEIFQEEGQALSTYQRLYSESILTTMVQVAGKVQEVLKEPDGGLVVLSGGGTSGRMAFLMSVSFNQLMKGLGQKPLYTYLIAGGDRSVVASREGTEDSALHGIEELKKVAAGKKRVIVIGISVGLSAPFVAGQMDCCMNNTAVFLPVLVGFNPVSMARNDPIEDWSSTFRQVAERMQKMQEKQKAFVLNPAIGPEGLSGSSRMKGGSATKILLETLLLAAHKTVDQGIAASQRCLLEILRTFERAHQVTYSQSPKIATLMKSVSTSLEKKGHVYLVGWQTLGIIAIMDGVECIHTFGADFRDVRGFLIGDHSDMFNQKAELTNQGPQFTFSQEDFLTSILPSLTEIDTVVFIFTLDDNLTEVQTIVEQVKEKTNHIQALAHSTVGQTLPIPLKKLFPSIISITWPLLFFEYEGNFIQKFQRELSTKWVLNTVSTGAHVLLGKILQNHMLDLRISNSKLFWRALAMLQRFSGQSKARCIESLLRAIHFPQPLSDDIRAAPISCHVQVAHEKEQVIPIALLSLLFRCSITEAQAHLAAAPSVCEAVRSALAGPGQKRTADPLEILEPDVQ

N.N.N.N.N.N.N.N.N.N.N.N.N.N.O.O.[Ru+4].[Ru+5].[Ru+5]
active: Potency [3] 0.935 µM
inactive: outcome [1] | Potency [2] | Potency [4]

CC(=O)SCC(CC(=O)c1ccc(C)cc1)C(=O)O (configuration not stated)
inactive: max response [3] 17.7% | Potency [4]

CCCCCCCCCCCCCCCC(=O)NCC(COP(=O)([O-])OCC[N+](C)(C)C)OCC (configuration not stated)
inactive: outcome [1] | Potency [2] | Potency [5] | max response [3] 1.33% | Potency [4]

Cc1nc2sccn2c(=O)c1CCN1CCC(=C(c2ccccc2)c2ccc(F)cc2)CC1
inactive: outcome [1] | Potency [2] | Potency [5] | max response [3] 35.1% | Potency [4]

CC(=O)c1ccc(OCC(=O)N2CCCCC2)cc1
inactive: max response [3] 6.76% | Potency [4]

CN(C)c1ccc(N=NS(=O)(=O)O)cc1
active: Potency [3] 35.5 µM
inactive: max response [6] -6.45% and -13.1% | Potency [7] | Potency [4]

N#C/C(=C\c1ccc(O)c(O)c1)C(=O)NCc1ccccc1
inactive: outcome [1] | Potency [2] | Potency [5] | max response [3] 12.2% | Potency [4]
